Source: PubChem
AmpC inh detg – inhibitors of E. coli AmpC beta-lactamase with detergent | AmpC hydrolysis of nitrocefin, absorbance 480 nm, 0.01% Triton | AID 485294 | P00811 | 370,000 tested, 0.041% active | Potency, µM (highest dose often 114 µM), most hits filed as inhibitors; also: nearly all actives have a fitted effect of over 25% in size
Target sequence (P00811 whole entry, looked up): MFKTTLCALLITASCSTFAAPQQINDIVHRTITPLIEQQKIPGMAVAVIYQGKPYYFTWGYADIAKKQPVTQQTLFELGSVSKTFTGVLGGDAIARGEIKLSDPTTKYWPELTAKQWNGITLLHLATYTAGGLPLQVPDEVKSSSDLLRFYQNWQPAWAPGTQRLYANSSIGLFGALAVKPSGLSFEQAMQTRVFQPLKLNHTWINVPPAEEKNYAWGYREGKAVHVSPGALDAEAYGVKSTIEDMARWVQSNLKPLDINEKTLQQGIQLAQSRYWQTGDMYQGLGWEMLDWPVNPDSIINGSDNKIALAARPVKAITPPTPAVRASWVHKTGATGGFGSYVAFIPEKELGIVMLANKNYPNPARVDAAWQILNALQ
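20 mM phosphate pH 7.0 + 0.01% (detergent screen) or 0.0001% Triton X-100; 5.3 nM AmpC reagent; cpd preinc 15 min RT; nitrocefin (800 uM stock) to start; A480 q20 s × 4 min; Activity was normalised to no-enzyme and no-compound control wells.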
Pf growth 48h – P. falciparum growth inhibition at 48 hours (one generation); P. falciparum luciferase growth in erythrocytes, 48 h; Potency, µM (top dose mostly 28.7 µM), hits mostly inhibitors; 310,000 tested, 5.9% active; AID 504832
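A one-generation exposure of luciferase-tagged malaria parasites in RPMI 1640/Albumax erythrocyte culture, 37 C and 5% CO2. Inhibition is inferred from decreased luminescence after adding detection reagent.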
Pf growth 96h – P. falciparum growth inhibition at 96 hours; 320,000 tested, 6.9% active; Potency, µM (highest dose often 28.7 µM), actives largely listed as inhibitors; AID 504834; P. falciparum luciferase reporter growth, 96 h
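Two parasite generations (96 h, 37 C, 5% CO2) of compound exposure in infected erythrocytes (0.05% parasitemia, 2% hematocrit). Luciferase-reporter P. falciparum; decreased luminescence indicates inhibited growth, aimed at apicoplast-acting delayed death.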
AmpC no deterg – AmpC beta-lactamase inhibition without detergent; AmpC nitrocefin hydrolysis, absorbance 480 nm, 0.0001% Triton; AID 485341; 330,000 tested, 0.52% active; Potency, µM (top dose mostly 57.1 µM), hits mostly inhibitors; also: nearly all actives have a fitted effect of over 20% in size
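AmpC (5.3 nM in the dispensed reagent) in 20 mM phosphate pH 7.0 with 0.01% (detergent screen) or 0.0001% Triton X-100 was preincubated with compounds for 15 min at room temperature. Nitrocefin was then added from an 800 uM solution, and hydrolysis was followed at 480 nm.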
SARS PLpro yeast – blocks SARS-CoV papain-like protease in a yeast assay | 330,000 tested, 0.19% active | Potency, µM (top dose mostly 32.9 µM), usual class: activators | AID 485353 | S. cerevisiae expressing SARS-CoV PLpro, growth rescue; calls by dose curve; also: nearly all actives have a fitted effect of over 55% in size
Sm TGR block – blocks Schistosoma mansoni thioredoxin glutathione reductase; Q962Y6; purified TGR, DTNB reduction, TNB absorbance 405 nm; Potency, µM (series often up to 114 µM), actives largely listed as inhibitors; 360,000 tested, 3% active; AID 485364; also: nearly all actives have a fitted effect of over 60% in size
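TGR 20 nM + NADPH 100 uM (dispensed conc.), cpd preinc 15 min RT; start with NADPH (500 uM addition) then DTNB (15 mM addition). Kinetic TNB absorbance, 405 nm filter. Four-parameter Hill fit across titration.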
Numbers stand for hits; - = inactive; ? = inconclusive; . = not tested or not shown; [ ] = dose if it differs, or a comment. In the library only some 12% were active in any assay of this set; here they are far more common. Unless noted, calls follow the shape of the dose curve; as a rule, active = well fitted curve in the direction sought with a large enough effect; inconclusive = small, poorly fitted or top-dose-only effect, or another doubt; inactive = no such curve, though single readings can be large; an effect the other way counts as inactive or inconclusive.

SMILES	AmpC inh detg	Pf growth 48h	Pf growth 96h	AmpC no deterg	SARS PLpro yeast	Sm TGR block
Cc1c(C)c2ccc(OC(C)C(=O)NC3CCN(Cc4ccccc4)CC3)cc2oc1=O (centres undefined)	-	?	?	-	-	-
O=C(C1CCN(S(=O)(=O)c2ccc(F)cc2)CC1)N1CC=C(c2ccccc2)CC1	-	10.4µM	-	-	-	?
CCn1c(O)c(/C(C)=N/N2CCCCC2c2cccnc2)c(=O)[nH]c1=S (centres undefined)	-	?	13.1µM	-	-	-
FC(F)(F)c1nnc(-c2ccccc2)nc1Sc1ccc(Cl)cc1	?	?	-	-	-	?
C=C[C@H](Cc1ccccc1)N(Cc1ccccc1)S(=O)(=O)N(Cc1ccccc1)[C@H](C=C)Cc1ccccc1	.	.	.	-	-	.
CCc1ccccc1NC(=S)N(CCN1CCOCC1)Cc1ccccc1F	-	-	10µM	-	-	-
Cc1cccc(C)c1NC(=O)CN(C)C(=O)c1cccc(S(=O)(=O)N2CCN(c3ccc(F)cc3)CC2)c1	-	17µM	?	-	-	-
CC(C)CC(NC(=O)C1CCC(=O)N1C(=O)OCc1ccccc1)C(=O)NC(Cc1ccccc1)C(N)=O (centres undefined)	?	10.4µM	-	-	-	-
CCc1ccccc1NC(=O)CSc1nnc([C@@H](N)Cc2c[nH]c3ccccc23)o1	-	-	?	-	-	-
Cc1ccc(S(=O)(=O)/N=C2/NC(=O)/C(=C/c3cccnc3)S2)cc1	?	-	-	-	-	-
OC1(c2ccc(OC(F)F)cc2)CSC(=Nc2cccnc2)N1Cc1ccco1 (centres undefined)	?	?	?	-[11.4 µM]	-	-
COc1cc(CNc2cccc(C(=O)O)c2)cc(Br)c1OCC(=O)NC(C)(C)C	-	-	12µM	-	-	-
O=C(Nc1cccc(C(F)(F)F)c1)c1cnn(-c2cccc(F)c2)c1C1CCNCC1	-	.	.	.	.	-
COC(C(=O)C(O)C(C)O)C1Cc2cc3cc(OC4CC(OC5CC(O)C(OC)C(C)O5)C(OC(C)=O)C(C)O4)c(C)c(O)c3c(O)c2C(=O)C1OC1CC(OC2CC(OC3CC(C)(O)C(OC(C)=O)C(C)O3)C(O)C(C)O2)C(O)C(C)O1 (centres undefined)	.	0.12µM	?	.	.	.
CCCc1cc(=O)[nH]c(SCC(=O)NN(c2ccccc2)c2ccccc2)n1	-	-	-	-	-	-
CCOc1ccc(C(=O)NC(=S)NC2CCCC2)cc1[N+](=O)[O-]	?	?	?	10µM	-	?
COc1ccc(-c2nc(CS(=O)CC(=O)N3CCN(C)CC3)c(C)o2)cc1OC (centres undefined)	?	-	-	-	-	?
Cc1occc1C(=O)N/N=C/C=C/c1ccccc1	?	-	-	-	-	-
C/C=C/C=C\C(=O)Nc1cccc(C2=NOC3(C2)C[C@@H](C(N)=O)N(C(=O)c2cc([N+](=O)[O-])cc([N+](=O)[O-])c2C)C3)c1 (some centres undefined)	-	?	?	-	-	2.8µM
FC(F)(F)c1nnc(-c2ccccc2)nc1Sc1ccccc1	-	?	13µM	-	-	?
O=C(CCNC(=O)c1ccc(Cl)cc1)Nc1ccccc1N1CCCCC1	-	?	?	-	-	-
O=C(c1ccc(Br)o1)N1CCC(Cc2ccccc2)CC1	-	13µM	-	-	-	-
O=c1[nH]c(=S)n(-c2ccccc2)c(O)c1/C=N/N1CCCCC1c1cccnc1 (centres undefined)	-	-	-	-	-	?
C=CCOC(=O)C1=C[C@H](c2ccc(C(F)(F)F)cc2)[C@@H](CCCO)[C@H](OCC)O1	-	?	9.28µM	-	-	-
O=C(CNC(=O)c1ccc(OC(F)F)cc1)Nc1cccc(S(=O)(=O)N2CCCC2)c1	-	?	-	-	-	-
SMILES	AmpC inh detg	Pf growth 48h	Pf growth 96h	AmpC no deterg	SARS PLpro yeast	Sm TGR block
CCCCCn1c(N)c(-c2nc3ccccc3s2)c2c([N+](=O)[O-])nn(C)c(=O)c21	-	?	5.2µM	-	-	-
Cc1cccc(N2CCN(C(=O)CCS(=O)(=O)c3ccc4c(c3)oc(=O)n4C)CC2)c1C	-	13µM	9.3µM	-	-	-
C/C=C\C=C/C(=O)Nc1cccc(C2=NOC3(C2)C[C@@H](C(N)=O)N(C(=O)c2ccccc2)C3)c1 (some centres undefined)	-	-	?	-	-	3.2µM
CSc1ccc(C2=CC(=O)C[C@H](c3ccc(Cl)cc3)C2)cc1	-	?	-	-	-	-
CCOC(=O)N1CCC(NC(=O)c2cc(C(=O)NC3CCCC3)ccc2CO)CC1	?	-	?	0.71µM	-	-
Cc1nnc2sc(SCc3cccc(Cl)c3)nn2c1=O	-	5.9µM	2.1µM	-	-	-
Cc1ccc(CSc2ncc(Cl)c(C(=O)NCCc3ccc(S(N)(=O)=O)cc3)n2)cc1	-	.	.	.	.	-
C=CCC(=O)OCC(=O)Nc1ccc(Oc2ccccc2)cc1	-	?	-	-	-	-
